Records with an inconclusive call do not appear. Entries that show only a call come without a potency. Unmarked numbers belong to inactive results. Active and inactive are the calls of the source. The call rests on the fitted dose curve; in most records, active means well fitted curve in the direction sought with a large enough effect; inconclusive means small, poorly fitted or top-dose-only effect, or another doubt; inactive means no such curve, though single readings can be large; an effect the other way counts as inactive or inconclusive.
Columns and labels:
[1] = target: Rap guanine nucleotide exchange factor 3 (Homo sapiens) (UniProt O95398); assay: Confirmatory qHTS for agonist of cAMP-regulated guanine nucleotide exchange factor 3 (EPAC1) (AID 1645881);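 further: EPAC1 catalysed release of BODIPY-GDP from Rap1B seen as fluorescence loss; nearly all actives have a fitted effect of over 75% in size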
[2] = target: Rap guanine nucleotide exchange factor 4 (Homo sapiens) (UniProt Q8WZA2); assay: Confirmatory qHTS for agonist of cAMP-regulated guanine nucleotide exchange factor 4 (EPAC2) (AID 1645884);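 further: nucleotide exchange releases bodipy-GDP from Rap1 and this lowers its fluorescence; nearly all actives have a fitted effect of over 65% in size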
[3] = target: Rap guanine nucleotide exchange factor 3 (Homo sapiens) (UniProt O95398); assay: Counterscreen qHTS for antagonist of cAMP-regulated guanine nucleotide exchange factor 3 (EPAC1) (AID 1645888);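 further: fluorescence loss as bound BODIPY-GDP is released from Rap1B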
In short: (§1)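 Rap1B–BODIPY-GDP (250 nM) with 50 uM GDP; compounds pin-transferred to 9.74 nM–152 uM final (activator) or from 7.32 nM upwards (inhibitor). Fluorescence Ex/Em 480/540 nm read at 5 and 30 min, then after adding cAMP or buffer, at room temperature.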

[4] = target: Rap guanine nucleotide exchange factor 3 (Homo sapiens) (UniProt O95398); assay: Counterscreen qHTS for agonist of cAMP-regulated guanine nucleotide exchange factor 3 (EPAC1) (AID 1645889); further: nearly all actives have a fitted effect of over 40% in size; further: potency means the concentration at half of the fitted maximal effect
In short: as §1

Sequence of Rap guanine nucleotide exchange factor 3 (Homo sapiens) (O95398 whole entry, looked up): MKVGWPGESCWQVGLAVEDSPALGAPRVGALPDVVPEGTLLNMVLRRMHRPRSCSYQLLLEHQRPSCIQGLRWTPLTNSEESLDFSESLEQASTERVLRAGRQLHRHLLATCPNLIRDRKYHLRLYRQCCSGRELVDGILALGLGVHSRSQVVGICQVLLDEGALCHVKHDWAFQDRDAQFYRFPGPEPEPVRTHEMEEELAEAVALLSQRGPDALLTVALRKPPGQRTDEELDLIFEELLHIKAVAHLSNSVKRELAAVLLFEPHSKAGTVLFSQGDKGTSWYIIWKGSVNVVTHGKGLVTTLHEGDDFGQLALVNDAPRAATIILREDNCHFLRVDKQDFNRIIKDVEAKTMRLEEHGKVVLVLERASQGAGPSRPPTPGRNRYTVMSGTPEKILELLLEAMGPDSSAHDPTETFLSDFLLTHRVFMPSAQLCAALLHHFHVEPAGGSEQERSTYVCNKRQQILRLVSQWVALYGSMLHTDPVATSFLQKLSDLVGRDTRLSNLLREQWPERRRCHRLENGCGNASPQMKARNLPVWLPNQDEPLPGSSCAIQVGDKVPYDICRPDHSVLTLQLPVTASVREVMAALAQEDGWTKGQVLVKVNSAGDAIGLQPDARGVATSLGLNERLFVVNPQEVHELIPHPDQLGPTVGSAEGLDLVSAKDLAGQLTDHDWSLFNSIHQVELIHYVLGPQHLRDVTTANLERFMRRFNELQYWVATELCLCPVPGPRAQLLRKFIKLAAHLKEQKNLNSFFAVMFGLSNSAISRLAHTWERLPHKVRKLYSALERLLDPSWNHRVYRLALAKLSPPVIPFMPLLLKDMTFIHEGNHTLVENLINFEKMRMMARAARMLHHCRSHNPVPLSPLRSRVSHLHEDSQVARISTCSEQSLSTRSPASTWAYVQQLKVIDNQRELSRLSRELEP
Sequence of Rap guanine nucleotide exchange factor 4 (Homo sapiens) (Q8WZA2 whole entry, looked up): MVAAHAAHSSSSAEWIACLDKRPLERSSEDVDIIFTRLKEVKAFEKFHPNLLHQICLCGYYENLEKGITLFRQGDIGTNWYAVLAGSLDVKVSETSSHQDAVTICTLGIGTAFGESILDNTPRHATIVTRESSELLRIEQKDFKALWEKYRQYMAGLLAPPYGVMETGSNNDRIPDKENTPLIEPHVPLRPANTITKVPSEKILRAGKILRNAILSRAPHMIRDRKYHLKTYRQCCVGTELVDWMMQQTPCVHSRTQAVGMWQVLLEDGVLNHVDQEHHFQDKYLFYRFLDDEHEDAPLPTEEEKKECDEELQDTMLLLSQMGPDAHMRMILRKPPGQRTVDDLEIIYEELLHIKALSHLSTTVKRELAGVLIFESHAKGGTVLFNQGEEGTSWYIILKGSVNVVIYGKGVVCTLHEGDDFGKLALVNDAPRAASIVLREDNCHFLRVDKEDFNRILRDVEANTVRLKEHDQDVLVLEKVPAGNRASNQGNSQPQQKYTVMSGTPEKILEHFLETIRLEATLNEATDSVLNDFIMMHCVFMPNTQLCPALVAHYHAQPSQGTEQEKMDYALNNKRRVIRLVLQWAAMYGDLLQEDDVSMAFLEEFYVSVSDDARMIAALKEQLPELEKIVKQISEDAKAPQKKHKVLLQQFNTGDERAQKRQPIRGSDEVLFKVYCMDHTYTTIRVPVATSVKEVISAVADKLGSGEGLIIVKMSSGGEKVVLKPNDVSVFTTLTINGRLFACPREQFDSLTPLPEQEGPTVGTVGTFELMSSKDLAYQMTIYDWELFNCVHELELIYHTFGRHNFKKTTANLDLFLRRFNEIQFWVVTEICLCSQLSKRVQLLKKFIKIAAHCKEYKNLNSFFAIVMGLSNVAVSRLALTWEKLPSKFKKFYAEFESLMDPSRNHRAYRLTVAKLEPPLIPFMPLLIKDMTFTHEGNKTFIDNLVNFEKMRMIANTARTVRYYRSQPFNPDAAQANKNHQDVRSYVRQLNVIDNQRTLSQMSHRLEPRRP

SMILES	Potency [1]	Potency [2]	Potency [3]	Potency [4]	activation [2]	activity change, negative = inhibition [3]	activation [4]
Cn1c2ccccc2c2cc(/C=N/NC(=O)c3cc(O)cc(O)c3)ccc21	inactive	inactive	inactive	inactive			
CCCCCOC(=O)C1=C(C)Nc2nnnn2C1c1ccccc1Cl (stereo unspecified)	inactive				12.2% [at 17.1 µM, percent relative to cAMP agonist control]	-14.1% [at 30.8 µM]	21.2% [at 30.8 µM]
Oc1ccc(-c2cn3c(n2)SCC3)cc1O	inactive	inactive	inactive	inactive			
CCc1ccc(S(=O)(=O)Nc2cc(SCC(=O)O)c(O)c3ccccc23)cc1	inactive	inactive	inactive	14.1 µM (active)			
Cc1ccc2oc(=O)c3cnn(CC(=O)NC4CCC(C)CC4)c3c2c1 (stereo unspecified)	inactive	inactive	inactive	inactive			
O=S(=O)(Nc1nccs1)c1ccc(Nc2nnc(-c3ccccc3)c3ccccc23)cc1	inactive				2.79% [at 17.1 µM, percent relative to cAMP agonist control]	3.85% [at 30.8 µM]	17.5% [at 30.8 µM]
O=C(CSc1nnc(-c2ccco2)c(-c2ccco2)n1)c1ccccc1	inactive	inactive	inactive	inactive			
CC1(c2ccccc2)CC(C)(C)N2C(=O)C(=O)c3cccc1c32 (stereo unspecified)	inactive				-2.11% [at 17.1 µM, percent relative to cAMP agonist control]	-4.27% [at 30.8 µM]	21.7% [at 30.8 µM]
O=C1c2ccccc2C(c2nnnn2Cc2ccccc2)N1CCc1c[nH]c2ccccc12 (stereo unspecified)	inactive	inactive	inactive	inactive			
COC1OC(c2ccccc2)=C(c2cnc(N)nc2)c2ccc(F)cc21 (stereo unspecified)	inactive				3.06% [at 17.1 µM, percent relative to cAMP agonist control]	-3.58% [at 30.8 µM]	11.3% [at 30.8 µM]
CN(CC(=O)Nc1ccccc1Cl)C(=O)c1ccc(Cl)c(S(=O)(=O)N2CCCCCC2)c1	inactive	inactive	inactive	inactive			
CC1=NN(c2nc(-c3ccccc3)cs2)C(=O)C1	inactive	inactive	inactive	inactive			
CCOc1cc(/C=N/O)cc(Br)c1OCc1ccc(Cl)cc1	inactive	inactive	inactive	inactive			
COc1cc2c(c(OC)c1OC)C(c1ccccc1C)CC(=O)O2 (stereo unspecified)	inactive	inactive	inactive	inactive			
COc1ccc(-c2ccc(C(=O)NCC3CC3)c3occc23)c(C)c1	inactive	inactive	inactive	inactive			
O=C(O)c1cc(NN=C2c3ccccc3-c3ccccc32)ccc1Cl	inactive	inactive	inactive	inactive			
CC(C)=CCC[C@H](C)C[C@@H]1Cc2[nH][nH]c(=O)c2[C@H](c2ccc(F)cc2)O1	inactive	inactive	inactive	inactive			
O=C(Nc1nc2ccccc2c(=O)s1)c1ccc(F)cc1Cl	inactive	inactive	inactive	inactive			
CCCCn1c(=O)[nH]c(=O)c2c1nc(-c1ccccc1F)n2Cc1ccccc1OC	inactive	inactive	inactive	inactive			
Cc1cccc(NC(=S)N2CCN(S(=O)(=O)c3cccc(F)c3)CC2)c1	inactive	inactive	inactive	inactive			
COC(=O)c1sc(-c2ccc(C(C)(C)C)cc2)cc1NC(=O)CSCC(=O)O	inactive	inactive	inactive	inactive			
O=S(=O)(Nc1ccccc1N1CCCC1)c1ccccc1C(F)(F)F	inactive	inactive	inactive	inactive			
C=C1CC2C(=O)N(Cc3cc(OC)ccc3OC)C(C(=O)OCC)(C(=O)OCC)C1N2C(=O)OC(C)(C)C (stereo unspecified)	inactive	inactive	inactive	inactive			
COc1cc(/C=C2\SC(=S)N(NC(=O)c3ccc(O)c(OC)c3)C2=O)ccc1O	inactive	inactive	inactive	inactive			
CCOc1cc(C)c(-c2onc(C(F)(F)F)c2-c2csc(C)n2)c(O)c1	inactive	inactive	inactive	inactive			
CC(C)OP(=O)(OC(C)C)C1(NS(=O)(=O)c2ccc(Cl)cc2)C=C(Cl)C(=O)C(Cl)=C1	inactive				-0.932% [at 17.1 µM, percent relative to cAMP agonist control]	-5.74% [at 30.8 µM]	22.3% [at 30.8 µM]
COc1cccc(N2CCN(CC(=O)NC(=O)NCc3ccco3)CC2)c1	inactive	inactive	inactive	inactive			
Cc1ccc(C2CC(c3cccs3)=NN2C(=O)CSc2nc(=O)n3cc(C)ccc3n2)cc1 (stereo unspecified)	inactive	inactive	inactive	inactive			
O=S(=O)(Nc1ccccc1-c1ccccc1)c1ccccc1	inactive	inactive	inactive	inactive			

— PubChem BioAssay (NCATS)
